From PubChem BioAssay AID1159580 (chemical genetic matrix, 2015)
Screen size: about 5,500 compounds; about 2,000 (36%) were called active. About 18% were inconclusive and are not listed. Cut-off read from the data, not from the text of the source: active = normalized growth mostly below about 0.91 (no sharp cut-off); inconclusive = no clear call, values can overlap the other calls; inactive = mostly above about 0.92. This is one part of the list.

Assay: chemical genetic growth profiling, strain panel (AID 1159580);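 note: tested at 20 µM; growth read once vehicle control cultures reached saturation at 30 °C; 1 = growth at the plate median or of vehicle wells; lower values mean less growth of the strain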
Conditions: growth OD

Measured: normalized growth

O=C(O)c1c2ccccc2cc2ccccc12
inactive: S. cerevisiae deletion strains, locus YJR043C, strain POL32, active compounds read low 1.04 | S. cerevisiae deletion strains, locus YJR075W, strain HOC1, active compounds read low 1.01 | S. cerevisiae deletion strains, locus YKL009W, strain mrt4, active compounds read low 0.989 | S. cerevisiae deletion strains, locus YKL068W, active compounds read low 0.971 | S. cerevisiae deletion strains, locus YKL085W, strain MDH1 (second series), active compounds read low 0.958 | S. cerevisiae deletion strains, locus YKL085W, strain MDH1, active compounds read low 0.958 | S. cerevisiae deletion strains, locus YKL160W, strain elf1, active compounds read low 0.991 | S. cerevisiae deletion strains, locus YKL190W, strain CNB1, active compounds read low 1.02 | S. cerevisiae deletion strains, locus YKR001C, strain vps1, active compounds read low 0.981 | S. cerevisiae deletion strains, locus YKR026C, strain gcn3, active compounds read low 1 | S. cerevisiae deletion strains, locus YKR091W, strain srl3, active compounds read low 0.986 | S. cerevisiae deletion strains, locus YLL001W, strain dnm1, active compounds read low 1 | S. cerevisiae deletion strains, locus YLL026W, active compounds read low 0.996 | S. cerevisiae deletion strains, locus YLL041C, strain sdh2, active compounds read low 0.992 | S. cerevisiae deletion strains, locus YLR027C, strain aat2, active compounds read low 0.999 | S. cerevisiae deletion strains, locus YLR039C, strain RIC1, active compounds read low 1.04 | S. cerevisiae deletion strains, locus YLR058C, strain SHM2, active compounds read low 1.02 | S. cerevisiae deletion strains, locus YLR102C, strain apc9, active compounds read low 0.983 | S. cerevisiae deletion strains, locus YLR221C, strain rsa3, active compounds read low 0.973 | S. cerevisiae deletion strains, locus YLR258W, strain gsy2, active compounds read low 0.992 | S. cerevisiae deletion strains, locus YLR262C, strain YPT6 (second series), active compounds read low 0.976 | S. cerevisiae deletion strains, locus YLR262C, strain YPT6, active compounds read low 1.03 | S. cerevisiae deletion strains, locus YLR268W, strain sec22, active compounds read low 0.986 | S. cerevisiae deletion strains, locus YLR320W, strain mms22, active compounds read low 1 | S. cerevisiae deletion strains, locus YLR330W, strain CHS5, active compounds read low 1.02 | S. cerevisiae deletion strains, locus YLR342W, strain FKS1 (second series), active compounds read low 0.971 | S. cerevisiae deletion strains, locus YLR342W, strain FKS1, active compounds read low 1 | S. cerevisiae deletion strains, locus YLR357W, strain rsc2, active compounds read low 1.06 | S. cerevisiae deletion strains, locus YLR370C, strain arc18, active compounds read low 0.998 | S. cerevisiae deletion strains, locus YLR371W, strain rom2, active compounds read low 0.992 | S. cerevisiae deletion strains, locus YLR384C, strain iki3, active compounds read low 0.992 | S. cerevisiae deletion strains, locus YLR418C, strain cdc73, active compounds read low 0.96 | S. cerevisiae deletion strains, locus YML016C, strain PPZ1, active compounds read low 1.01 | S. cerevisiae deletion strains, locus YML032C, strain rad52, active compounds read low 0.954 | S. cerevisiae deletion strains, locus YML120C, strain ndi1, active compounds read low 0.965 | S. cerevisiae deletion strains, locus YML124C, strain tub3, active compounds read low 0.985 | S. cerevisiae deletion strains, locus YMR058W, strain fet3, active compounds read low 1.01 | S. cerevisiae deletion strains, locus YMR078C, strain ctf18, active compounds read low 0.974 | S. cerevisiae deletion strains, locus YMR125W, strain sto1, active compounds read low 1.03 | S. cerevisiae deletion strains, locus YMR129W, active compounds read low 0.987 | S. cerevisiae deletion strains, locus YMR205C, strain PFK2, active compounds read low 1.01 | S. cerevisiae deletion strains, locus YMR223W, strain ubp8, active compounds read low 0.962 | S. cerevisiae deletion strains, locus YMR231W, strain pep5, active compounds read low 0.979 | S. cerevisiae deletion strains, locus YMR263W, strain SAP30, active compounds read low 1.02 | S. cerevisiae deletion strains, locus YMR307W, strain GAS1, active compounds read low 1.13 | S. cerevisiae deletion strains, locus YNL067W, strain RPL9B, active compounds read low 1.02 | S. cerevisiae deletion strains, locus YNL071W, strain lat1, active compounds read low 0.948 | S. cerevisiae deletion strains, locus YNL128W, strain TEP1, active compounds read low 1.02 | S. cerevisiae deletion strains, locus YNL153C, strain GIM3, active compounds read low 1.02 | S. cerevisiae deletion strains, locus YNL209W, strain ssb2, active compounds read low 1 | S. cerevisiae deletion strains, locus YNL233W, strain BNI4, active compounds read low 1.02 | S. cerevisiae deletion strains, locus YNL248C, strain rpa49, active compounds read low 0.993 | S. cerevisiae deletion strains, locus YNL250W, strain rad50, active compounds read low 0.965 | S. cerevisiae deletion strains, locus YNL271C, strain bni1, active compounds read low 0.949 | S. cerevisiae deletion strains, locus YNL298W, strain CLA4, active compounds read low 0.948 | S. cerevisiae deletion strains, locus YNL307C, strain MCK1, active compounds read low 0.969 | S. cerevisiae deletion strains, locus YNL322C, strain KRE1 (second series), active compounds read low 0.998 | S. cerevisiae deletion strains, locus YNL322C, strain KRE1, active compounds read low 1.02 | S. cerevisiae deletion strains, locus YNR049C, strain mso1, active compounds read low 1.01 | S. cerevisiae deletion strains, locus YNR052C, strain pop2, active compounds read low 0.982 | S. cerevisiae deletion strains, locus YOL006C, strain TOP1, active compounds read low 0.989 | S. cerevisiae deletion strains, locus YOL012C, strain htz1 0.952 | S. cerevisiae deletion strains, locus YOL147C, strain pex11, active compounds read low 0.986 | S. cerevisiae deletion strains, locus YOR001W, strain rrp6, active compounds read low 0.957 | S. cerevisiae deletion strains, locus YOR061W, strain CKA2, active compounds read low 1.01 | S. cerevisiae deletion strains, locus YOR069W, strain VPS5, active compounds read low 1.01 | S. cerevisiae deletion strains, locus YOR070C, strain gyp1, active compounds read low 0.999 | S. cerevisiae deletion strains, locus YOR080W, strain dia2, active compounds read low 1.01 | S. cerevisiae deletion strains, locus YOR083W, strain WHI5, active compounds read low 0.915 | S. cerevisiae deletion strains, locus YOR106W, strain vam3, active compounds read low 0.95 | S. cerevisiae deletion strains, locus YOR136W, strain idh2, active compounds read low 0.978 | S. cerevisiae deletion strains, locus YOR144C, strain elg1, active compounds read low 0.987 | S. cerevisiae deletion strains, locus YOR184W, strain ser1, active compounds read low 0.965 | S. cerevisiae deletion strains, locus YOR265W, strain rbl2, active compounds read low 0.996 | S. cerevisiae deletion strains, locus YOR270C, strain vph1, active compounds read low 0.973 | S. cerevisiae deletion strains, locus YOR290C, strain snf2, active compounds read low 0.999 | S. cerevisiae deletion strains, locus YOR316C, strain cot1, active compounds read low 0.983 | S. cerevisiae deletion strains, locus YPL051W, strain arl3, active compounds read low 0.982 | S. cerevisiae deletion strains, locus YPL055C, strain LGE1, active compounds read low 1.03 | S. cerevisiae deletion strains, locus YPL078C, strain atp4, active compounds read low 1 | S. cerevisiae deletion strains, locus YPL106C, strain sse1, active compounds read low 0.947 | S. cerevisiae deletion strains, locus YPL240C, strain hsp82, active compounds read low 0.994 | S. cerevisiae deletion strains, locus YPL241C, strain CIN2, active compounds read low 0.982 | S. cerevisiae deletion strains, locus YPR119W, strain clb2, active compounds read low 0.979 | S. cerevisiae deletion strains, locus YPR141C, strain kar3, active compounds read low 0.948 | S. cerevisiae deletion strains, locus YPR163C, strain tif3, active compounds read low 0.984 | S. cerevisiae deletion strains, locus YPR167C, strain met16, active compounds read low 0.987 | S. cerevisiae deletion strains, strain wtn01, active compounds read low 0.987 | S. cerevisiae strains, strain wild type, active compounds read low 1.01
